Drawing on PubChem BioAssay (EPA / NIEHS), this text covers outcome and AC50 for four molecules.

Active and inactive are the calls of the source. How the source made its calls: active means hit-call score of the fitted dose curve at least 0.9, where 1 is the maximum; inactive means score below 0.9.

A short description of experiment [1]: ATG_CRE_CIS: Attagene CIS-FACTORIAL HepG2 Assay for human cAMP Responsive Element (CRE) binding protein 3 (AID 2282926). The following applies: HepG2 CRE cis-reporter, Attagene multiplexed mRNA; actives raise or lower the signal. In short, it runs like this: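 Endogenous transcription factor activity read via CRE-regulated reporter transcripts in transfected HepG2 cells. After 24 h exposure, RNA was reverse-transcribed, amplified, fluorescently labelled and sized by capillary electrophoresis; gain or loss fitted against DMSO.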

In experiment [2] the target is CCAAT/enhancer-binding protein beta (Homo sapiens) (UniProt P17676). Kind of experiment: ATG_C_EBP_CIS: Attagene CIS-FACTORIAL HepG2 Assay for human CCAAT/Enhancer Binding Protein (C/EBP) beta (AID 2282927). To be noted: HepG2 Attagene cis-factorial transcription factor reporter; actives raise or lower the signal. Put shortly: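 Endogenous transcription factor activity in human liver HepG2 cells is inferred from induction of a CEBPB-linked reporter mRNA. Exposure lasts 24 h; activity is fitted in both directions relative to DMSO.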
Sequence of CCAAT/enhancer-binding protein beta (Homo sapiens) (P17676 whole entry, looked up): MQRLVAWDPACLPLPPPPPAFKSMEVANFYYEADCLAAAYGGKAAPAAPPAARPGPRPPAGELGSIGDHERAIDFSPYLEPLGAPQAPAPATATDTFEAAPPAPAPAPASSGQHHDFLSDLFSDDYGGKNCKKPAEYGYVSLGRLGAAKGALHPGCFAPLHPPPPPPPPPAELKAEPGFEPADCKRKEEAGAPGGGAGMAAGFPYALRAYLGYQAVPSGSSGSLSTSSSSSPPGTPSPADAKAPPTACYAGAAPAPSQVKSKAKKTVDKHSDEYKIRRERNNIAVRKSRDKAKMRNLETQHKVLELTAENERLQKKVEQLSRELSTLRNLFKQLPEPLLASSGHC

A short description of experiment [3]: ATG_CMV_CIS: Attagene CIS-FACTORIAL HepG2 Assay for human CMV (Internal Marker) (AID 2282928).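 Further: endpoint acts as a background internal control marker rather than a target.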 To be noted: HepG2 CMV promoter reporter, transcription factor profiling; actives raise or lower the signal. In short, it runs like this: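 Readout: fluorescent reporter cDNA fragments separated by capillary electrophoresis after RT-PCR and HpaI cut. Cells: HepG2 carrying transfected cis-promoter reporter constructs, dosed 24 h. Endpoint serves as background internal-marker control, fit bidirectionally versus DMSO.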

Experiment [4] can be described thus: ATG_AP_1_CIS: Attagene CIS-FACTORIAL HepG2 Assay for human Activator Protein 1 (AP-1) (AID 2282931). To be noted: HepG2 Attagene cis-factorial AP-1 reporter mRNA; actives raise or lower the signal. Put shortly:
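Reporter transcripts were measured 24 h after dosing by RT-PCR and capillary electrophoresis of fluorescent fragments. Cells: HepG2 carrying transfected cis-regulated reporter constructs reading endogenous factor activity. Gain or loss fitted against DMSO.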

Experiment [5] is described as follows: ATG_AP_2_CIS: Attagene CIS-FACTORIAL HepG2 Assay for human Activator Protein 2 (AP-2) (AID 2282932). To be noted: HepG2 AP-2 cis-reporter, Attagene transcription factor profiling; actives raise or lower the signal. Put shortly: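 Transiently transfected HepG2 cells are exposed to chemical for 24 h. Reporter transcripts are then measured as fluorescence following RT-PCR and capillary separation, and gain- or loss-of-signal is fitted relative to DMSO.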

Experiment [6] is described as follows: ATG_BRE_CIS: Attagene CIS-FACTORIAL HepG2 Assay for human Bone Morphogenetic Protein (BMP) Response Element (BRE) (AID 2282933). To be noted: HepG2 BMP response element reporter, Attagene transcription factor profiling; actives raise or lower the signal. Put shortly: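 Endogenous transcription factor activity read in transiently transfected HepG2 cells after 24 h chemical exposure. Bidirectional curve fitting against DMSO; readout is reporter transcript level by RT-PCR with capillary electrophoresis of labelled products.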

Experiment [7] deals with Transcription factor E2F1 (Homo sapiens) (UniProt Q01094). Nature of the experiment: ATG_E2F_CIS: Attagene CIS-FACTORIAL HepG2 Assay for human E2F Transcription Factor 1 (AID 2282935). The following applies: HepG2 Attagene cis-reporter, E2F reporter RNA transcripts; actives raise or lower the signal. Put shortly: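 Fluorescent RT-PCR products, digested with HpaI for 2 h at 37 C, are separated by capillary electrophoresis. Source RNA comes from transfected HepG2 cultures treated for 24 h.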
Sequence of Transcription factor E2F1 (Homo sapiens) (Q01094 whole entry, looked up): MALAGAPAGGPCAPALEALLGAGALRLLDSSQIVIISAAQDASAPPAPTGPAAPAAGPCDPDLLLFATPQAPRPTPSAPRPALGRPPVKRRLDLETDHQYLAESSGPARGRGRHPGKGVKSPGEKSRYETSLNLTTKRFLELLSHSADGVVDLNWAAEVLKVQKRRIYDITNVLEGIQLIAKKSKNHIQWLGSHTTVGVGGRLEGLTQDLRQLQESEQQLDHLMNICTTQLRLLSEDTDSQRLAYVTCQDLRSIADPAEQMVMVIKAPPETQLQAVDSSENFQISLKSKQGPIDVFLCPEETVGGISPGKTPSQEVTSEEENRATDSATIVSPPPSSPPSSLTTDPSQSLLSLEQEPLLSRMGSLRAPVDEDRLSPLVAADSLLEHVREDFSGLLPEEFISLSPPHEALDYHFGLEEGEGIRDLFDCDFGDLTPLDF

Experiment [8] can be described thus: ATG_E_Box_CIS: Attagene CIS-FACTORIAL HepG2 Assay for human Enhancer Box (E-box) (AID 2282936). To be noted: HepG2 E-box cis-reporter transcription, actives raise or lower the signal. In short, it runs like this:
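Fluorescent reporter fragments separated by capillary electrophoresis gave the signal; mRNA came from HepG2 cells transfected with cis-element reporters and treated 24 h. Curves fitted bidirectionally relative to DMSO controls.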

Experiment [9] in a line: ATG_M_61_CIS: Attagene CIS-FACTORIAL HepG2 Assay for M61 Transcription Factor (Internal Marker) (AID 2282937). To be noted: HepG2 Attagene CIS-FACTORIAL M61 internal marker reporter; actives raise or lower the signal. In short, it runs like this: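 Readout: fluorescent reporter mRNA fragments resolved by capillary electrophoresis after RT-PCR. Transiently transfected human HepG2 cells carried MRTU constructs reporting endogenous TF activity; 24 h chemical exposure; gain or loss of signal fitted relative to DMSO.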

Experiment [10] can be described thus: ATG_EGR_CIS: Attagene CIS-FACTORIAL HepG2 Assay for human Early Growth Response 1 (EGR1) (AID 2282938). To be noted: HepG2 Attagene CIS-FACTORIAL EGR reporter mRNA; actives raise or lower the signal. In short, it runs like this: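 Read-out: fluorescent reporter-mRNA fragments resolved by capillary electrophoresis after RT-PCR, 24 h post-dose in transiently transfected HepG2. Endogenous transcription-factor activity reported via cis-element-regulated reporter units; gain or loss fitted relative to DMSO.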

Experiment [11] can be described thus: ATG_M_19_CIS: Attagene CIS-FACTORIAL HepG2 Assay for M19 Transcription Factor (Internal Marker) (AID 2282939). To be noted: HepG2 Attagene CIS-FACTORIAL M19 internal marker reporter; actives raise or lower the signal. Put shortly: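 Internal marker readout, fitted in both directions against DMSO, from HepG2 cells carrying transfected cis-element reporter constructs; RT-PCR and capillary electrophoresis of reporter mRNA after 24 h exposure.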

Experiment [12] in a line: ATG_GATA_CIS: Attagene CIS-FACTORIAL HepG2 Assay for human GATA Binding Protein (AID 2282944). The following applies: HepG2 GATA cis-element reporter, Attagene multiplex mRNA; actives raise or lower the signal. Put shortly: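 Reporter transcripts from a GATA cis-regulated unit, among multiplexed reporters in transfected HepG2 cells, were measured by RT-PCR with capillary electrophoresis after 24 h dosing. Induction or loss scored relative to DMSO.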

A short description of experiment [13]: ATG_GLI_CIS: Attagene CIS-FACTORIAL HepG2 Assay for human Zinc Finger Protein GLI1 (AID 2282945). The following applies: HepG2, Attagene cis-factorial reporter mRNA, GLI element; actives raise or lower the signal. In short, it runs like this:
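Bidirectional curve fits relative to DMSO, using reporter mRNA levels from RT-PCR plus capillary electrophoresis. Cells were HepG2 transiently carrying cis-regulated reporter constructs, harvested 24 h after dosing.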

A short description of experiment [14]: ATG_ISRE_CIS: Attagene CIS-FACTORIAL HepG2 Assay for human Interferon Regulatory Factor 1 (IRF1) binding to an Interferon-Stimulated Response Element (ISRE) (AID 2282948). The following applies: HepG2 ISRE cis-reporter (Attagene), mRNA transcription readout; actives raise or lower the signal. In short, it runs like this: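 Read-out: fluorescent RT-PCR products resolved by capillary electrophoresis, reporting endogenous transcription factor activity via ISRE-driven reporter mRNA in transfected HepG2 cells dosed for 24 h; gain or loss fitted relative to DMSO.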

Experiment [15] can be described thus: ATG_M_32_CIS: Attagene CIS-FACTORIAL HepG2 Assay for M32 Transcription Factor (Internal Marker) (AID 2282949).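 Further: background control marker of the multiplexed CIS panel rather than a real target.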 To be noted: HepG2 Attagene cis-factorial M32 reporter, mRNA; actives raise or lower the signal. Put shortly: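 Transient MRTU transfection of HepG2; 24 h compound treatment; TriZol RNA, oligo(dT) RT, reporter PCR, 6-FAM primer extension, HpaI cut, CE. Gain/loss of signal vs DMSO.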

A short description of experiment [16]: ATG_MRE_CIS: Attagene CIS-FACTORIAL HepG2 Assay for human Metal Responsive Element (MRE) (AID 2282954). The following applies: HepG2 MRE cis-reporter transcription, Attagene multiplex; actives raise or lower the signal. Put shortly: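 Multiplexed cis-reporter assay in human HepG2 liver cells, 24 h incubation with test chemical. Reporter transcripts measured by RT-PCR and capillary electrophoresis; values from bidirectional curve fitting versus DMSO.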

The target of experiment [17] is Paired box protein Pax-6 (Homo sapiens) (UniProt P26367). Kind of experiment: ATG_Pax6_CIS: Attagene CIS-FACTORIAL HepG2 Assay for human Paired Box 6 (PAX6) (AID 2282956). To be noted: HepG2 CIS-FACTORIAL PAX6 reporter transcription, RNA readout; actives raise or lower the signal. In short, it runs like this:
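Readout: reporter transcript fluorescence after RT-PCR and capillary electrophoresis. Cells: HepG2, transiently transfected with cis-regulated MRTUs. Exposure 24 h. Gain or loss of signal fitted bidirectionally relative to DMSO.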

Experiment [18] in a line: ATG_PXRE_CIS: Attagene CIS-FACTORIAL HepG2 Assay for human Pregnane X Receptor Element (PXRE) (AID 2282957). The following applies: HepG2 Attagene CIS-FACTORIAL PXRE reporter, mRNA; actives raise or lower the signal. In short, it runs like this: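 Reporter transcripts under endogenous PXR-responsive cis-regulation quantified from total RNA of transfected HepG2 cells 24 h post-dosing, via RT-PCR with fluorescent primer extension and capillary electrophoresis. Gain or loss of signal fitted against DMSO baseline.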

In experiment [19] the target is Transcription factor Sp1 (Homo sapiens) (UniProt P08047). Kind of experiment: ATG_Sp1_CIS: Attagene CIS-FACTORIAL HepG2 Assay for human Specificity Protein 1 (Sp1) (AID 2282961). To be noted: HepG2 Sp1 cis-reporter transcription, actives raise or lower the signal. Put shortly:
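Read-out: fluorescence of 6-FAM-labeled, HpaI-digested RT-PCR products separated by capillary electrophoresis. HepG2 cells carried transfected cis-element reporter units and were exposed to chemicals for 24 h; gain or loss of signal fitted relative to DMSO.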

The target in experiment [20] is Signal transducer and activator of transcription 3 (Homo sapiens) (UniProt P40763). Nature of the experiment: ATG_STAT3_CIS: Attagene CIS-FACTORIAL HepG2 Assay for human Signal Transducer and Activator of Transcription 3 (STAT3) (AID 2282963). The following applies: HepG2, Attagene cis-factorial STAT3 reporter transcription; actives raise or lower the signal. In short, it runs like this: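 Cis-factorial format: endogenous transcription factors in HepG2 drive transfected reporter units. After 24 h treatment, reporter RNA was reverse-transcribed, amplified, FAM-labelled and HpaI-digested before CE analysis; activity scored in both directions against DMSO.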
Sequence of Signal transducer and activator of transcription 3 (Homo sapiens) (P40763 whole entry, looked up): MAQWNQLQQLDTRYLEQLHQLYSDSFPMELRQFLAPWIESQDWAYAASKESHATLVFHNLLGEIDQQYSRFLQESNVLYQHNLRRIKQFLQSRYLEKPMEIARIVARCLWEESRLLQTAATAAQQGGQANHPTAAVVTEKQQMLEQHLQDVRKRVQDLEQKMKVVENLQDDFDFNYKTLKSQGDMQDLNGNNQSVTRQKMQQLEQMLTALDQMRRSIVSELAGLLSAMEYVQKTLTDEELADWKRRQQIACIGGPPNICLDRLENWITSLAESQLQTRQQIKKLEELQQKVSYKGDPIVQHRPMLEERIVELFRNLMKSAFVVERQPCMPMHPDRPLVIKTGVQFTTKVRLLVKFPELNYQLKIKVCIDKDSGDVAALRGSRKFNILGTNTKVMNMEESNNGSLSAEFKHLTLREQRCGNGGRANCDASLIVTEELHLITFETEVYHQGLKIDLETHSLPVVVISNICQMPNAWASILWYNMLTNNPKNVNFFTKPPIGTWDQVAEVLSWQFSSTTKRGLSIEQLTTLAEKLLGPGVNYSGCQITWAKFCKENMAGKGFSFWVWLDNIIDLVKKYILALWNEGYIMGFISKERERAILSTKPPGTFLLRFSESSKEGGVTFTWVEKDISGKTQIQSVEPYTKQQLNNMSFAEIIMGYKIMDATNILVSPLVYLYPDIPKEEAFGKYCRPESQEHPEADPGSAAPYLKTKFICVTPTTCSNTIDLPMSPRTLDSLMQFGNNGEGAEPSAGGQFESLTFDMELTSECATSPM

Sequence of Paired box protein Pax-6 (Homo sapiens) (P26367 whole entry, looked up): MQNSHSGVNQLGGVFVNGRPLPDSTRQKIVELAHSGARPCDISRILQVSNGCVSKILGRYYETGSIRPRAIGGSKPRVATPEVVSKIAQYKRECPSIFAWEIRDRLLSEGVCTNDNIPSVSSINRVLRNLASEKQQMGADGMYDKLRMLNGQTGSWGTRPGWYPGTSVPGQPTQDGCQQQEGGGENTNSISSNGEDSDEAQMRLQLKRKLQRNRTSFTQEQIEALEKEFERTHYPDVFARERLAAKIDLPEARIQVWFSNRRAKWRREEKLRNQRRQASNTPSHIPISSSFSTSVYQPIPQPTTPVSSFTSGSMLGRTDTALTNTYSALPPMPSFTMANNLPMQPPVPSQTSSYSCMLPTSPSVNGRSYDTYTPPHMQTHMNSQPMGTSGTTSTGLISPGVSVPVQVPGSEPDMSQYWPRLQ
Sequence of Transcription factor Sp1 (Homo sapiens) (P08047 whole entry, looked up): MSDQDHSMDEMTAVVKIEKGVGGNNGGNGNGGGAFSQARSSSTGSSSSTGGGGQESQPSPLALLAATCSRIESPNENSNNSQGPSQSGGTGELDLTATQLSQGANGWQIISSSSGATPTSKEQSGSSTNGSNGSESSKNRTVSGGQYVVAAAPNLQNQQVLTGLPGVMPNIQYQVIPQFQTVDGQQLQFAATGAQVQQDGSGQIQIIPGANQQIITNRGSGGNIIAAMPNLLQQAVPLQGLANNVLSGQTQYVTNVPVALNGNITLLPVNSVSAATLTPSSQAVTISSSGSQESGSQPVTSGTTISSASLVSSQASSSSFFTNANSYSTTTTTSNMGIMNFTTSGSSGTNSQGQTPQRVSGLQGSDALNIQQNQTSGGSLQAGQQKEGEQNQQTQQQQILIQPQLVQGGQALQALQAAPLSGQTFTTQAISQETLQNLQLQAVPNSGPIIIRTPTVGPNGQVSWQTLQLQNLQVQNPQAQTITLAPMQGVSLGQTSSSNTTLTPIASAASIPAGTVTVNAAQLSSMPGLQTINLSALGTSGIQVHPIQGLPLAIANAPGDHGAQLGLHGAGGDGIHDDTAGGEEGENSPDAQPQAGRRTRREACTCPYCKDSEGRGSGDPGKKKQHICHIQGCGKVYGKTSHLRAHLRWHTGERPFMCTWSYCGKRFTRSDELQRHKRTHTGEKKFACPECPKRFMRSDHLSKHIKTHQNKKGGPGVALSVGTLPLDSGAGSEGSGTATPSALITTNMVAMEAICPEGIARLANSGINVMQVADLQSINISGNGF

In the case of `O=C(O)c1ccccc1C(=O)O`, the call in [1], in experiment [2], in experiment [3], in experiment [4], in [5] and in experiment [6] was inactive. Moreover, the outcome in [7], in [8], in experiment [9], in experiment [10], in [11] and in [12] was inactive. Besides, the outcome in experiment [13], in experiment [14], in experiment [15], in experiment [16], in [17] and in experiment [19] was inactive. In experiment [20], the outcome was inactive. Besides, in experiment [18], the AC50 was 28.3 µM (active).

In the case of `CC(O)(P(=O)(O)O)P(=O)(O)O`, the call in experiment [1], in experiment [2], in [3], in experiment [4], in experiment [5] and in experiment [6] was inactive. The molecule was classed as inactive in experiment [7], in experiment [8], in experiment [9], in experiment [10], in experiment [11] and in experiment [12]. The molecule was called inactive in experiment [13], in [14], in experiment [15], in experiment [16], in [17] and in experiment [18]. In addition, the molecule was classed as inactive in [19] and in [20].

As for `CC1=C(CC=O)C(C)(C)CCC1`, the result in [1], in experiment [2], in [3], in [4], in experiment [5] and in [6] was inactive. Besides, the outcome in [7], in experiment [8], in [9], in [10], in experiment [11] and in experiment [12] was inactive. The molecule was classed as inactive in [13], in experiment [14], in experiment [15], in [16], in experiment [17] and in experiment [19]. Further, in experiment [20], the result was inactive. Further, in experiment [18], the concentration at half-maximal activity (AC50) is 0.734 µM (active).

For `CC(C)CC(=O)O`, the result in experiment [1], in experiment [2], in experiment [3], in [4], in experiment [5] and in experiment [6] was inactive. In addition, the outcome in experiment [7], in experiment [8], in [9], in experiment [10], in experiment [11] and in [12] was inactive. Moreover, the molecule was classed as inactive in [13], in [14], in experiment [15], in experiment [16], in [17] and in experiment [18]. The molecule was classed as inactive in experiment [19] and in experiment [20].

For orientation: AC50 means the concentration giving half of the maximal activity seen.
